The source of these data is PubChem BioAssay AID488969 (Vanderbilt High Throughput Screening Facility, 2010).

Whole data set: some 110,000 compounds, median “z-score” near -0.1, cut for the highest 2% near 2. What follows is part of a selection rich in the highest values, with near analogues and random picks from the rest. Calls of active or inactive are those of the source.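 Rule for the calls: active = z-score in the third read window above 3 or below -3; inactive = the rest.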

This assay deals with Metabotropic glutamate receptor 8 (Rattus norvegicus) (UniProt P70579). As to the kind of experiment: mGluR8 Gi/Go-coupled signaling modulation – cell-based, rat, thallium flux, HTS, primary screen (AID 488969). The note with it: HEK293 rat mGluR8, GIRK (G protein-gated inwardly rectifying potassium channel) thallium flux, FluoZin2; at 10 µM; stronger effect = higher value; submaximal glutamate (EC20) added with thallium.
Metabotropic glutamate receptor 8 (Rattus norvegicus), sequence (P70579 whole entry, looked up): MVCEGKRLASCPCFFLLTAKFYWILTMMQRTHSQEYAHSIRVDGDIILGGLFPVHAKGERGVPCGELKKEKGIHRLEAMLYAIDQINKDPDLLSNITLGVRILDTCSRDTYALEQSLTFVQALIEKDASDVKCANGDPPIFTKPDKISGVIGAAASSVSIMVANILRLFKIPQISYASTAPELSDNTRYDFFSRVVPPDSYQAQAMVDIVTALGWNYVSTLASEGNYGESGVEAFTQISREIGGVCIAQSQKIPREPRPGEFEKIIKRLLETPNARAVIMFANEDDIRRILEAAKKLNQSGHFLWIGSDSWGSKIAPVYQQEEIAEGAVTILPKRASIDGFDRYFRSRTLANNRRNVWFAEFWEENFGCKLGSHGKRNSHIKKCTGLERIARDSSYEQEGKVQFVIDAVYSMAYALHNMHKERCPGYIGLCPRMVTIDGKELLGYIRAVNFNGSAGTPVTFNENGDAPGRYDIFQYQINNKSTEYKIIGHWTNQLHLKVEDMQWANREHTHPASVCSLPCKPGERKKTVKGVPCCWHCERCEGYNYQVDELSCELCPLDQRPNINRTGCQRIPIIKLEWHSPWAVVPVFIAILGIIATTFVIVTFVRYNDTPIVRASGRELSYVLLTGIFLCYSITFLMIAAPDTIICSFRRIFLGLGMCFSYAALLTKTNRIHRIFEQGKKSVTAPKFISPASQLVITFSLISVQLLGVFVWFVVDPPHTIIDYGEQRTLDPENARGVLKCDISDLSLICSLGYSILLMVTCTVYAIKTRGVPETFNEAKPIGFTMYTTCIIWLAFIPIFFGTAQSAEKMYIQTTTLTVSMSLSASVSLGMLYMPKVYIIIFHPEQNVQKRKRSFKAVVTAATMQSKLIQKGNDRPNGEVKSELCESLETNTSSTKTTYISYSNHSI
The molecule `CCOC(=O)c1ccc(CNCc2ccccc2)cc1` gave a z-score of -0.07.

For the molecule `Cc1ccc(C2CC2C(=O)NNC(=S)Nc2ccc(Cl)cc2)cc1` (stereo not given), the z-score is 4.55 (active).

As to `COc1ccccc1CC(=O)N1CCN(c2cccc(C(F)(F)F)c2)CC1`, the z-score was determined as 0.359.

`Cc1ccc(NC(=O)Cn2nnc(-c3ccccc3NC(=O)c3cccs3)n2)cc1` registered a z-score of -0.57.

On to `O=C(Nc1cccnc1)C(Cc1ccccc1)n1cccc1` (stereo not given), for which the z-score is 0.0231.

Molecule `Cc1ccc2cccc(NC(=O)C(F)(F)F)c2n1` gave a z-score of 0.599.

Turning to `CCOC(=O)c1c(C)nc2sc(C(N)=O)c(N)c2c1-c1ccccc1`, the z-score was -1.25.

Consider `O=C(CCN1C(=O)COc2ccccc21)NCCN1CCc2ccccc2C1`, for which the z-score is -0.306.

For `Cc1ccc(C(=O)NC(=S)NNC(=O)c2ccccc2[N+](=O)[O-])cc1`, the z-score is 0.414.

As for `O=C(NNC(=O)c1ccccc1Br)c1ccc(Cl)cc1`, the z-score was 0.075.

As for `O=C(NNS(=O)(=O)c1ccc(F)c(Cl)c1)c1cccc(S(=O)(=O)N2CCOCC2)c1`, the z-score worked out at -0.0447.

With `CCOc1ccc(C(=O)NC(=S)N2CCN(c3ccc(C(F)(F)F)cc3[N+](=O)[O-])CC2)cc1`, the z-score is 0.854.

The molecule `Cc1ccc(Nc2cc(C)nn2-c2nc(C)cc(C)n2)cc1` came in with a z-score of 0.547.

`CCOC(=O)CC1=CSC2=NS(=O)(=O)CCN12` displayed a z-score of -0.784.

As to `CNS(=O)(=O)c1cc(C(=O)NCc2ccco2)ccc1Cl`, the z-score was 0.119.

In the case of `CCCc1ccc(OCC(=O)NNC(=S)NC(=O)c2ccco2)cc1`, the z-score is 5.78 (active).

As to `CCCn1c(CCNC(=O)c2cccs2)nc2ccccc21`, the z-score is -0.594.

`CC(=O)c1ccc(NC2OC(C)C(O)C(O)C2O)cc1` (stereo not given) showed a z-score of 0.292.

As for `Cc1ccccc1-n1c(SCc2csc(Nc3ccccc3)n2)nnc1-c1cccnc1`, the z-score was determined as -0.897.

Molecule `Nc1nc(C2CCCCC2)cs1` came in with a z-score of 0.293.

In the case of `CCN(CC)CCNC(=O)c1ccc(NC(=O)c2ccc(Cl)c(S(=O)(=O)Nc3ccccc3OC)c2)cc1`, the z-score was 2.14.

Turning to `BrC(/C=N/Nc1nc(N2CCOCC2)nc(N2CCOCC2)n1)=C/c1ccccc1`, the z-score is -0.171.

Take `SC(COCc1ccccc1)CN1CCN(Cc2ccc3c(c2)OCO3)CC1` (stereo not given): the z-score is 3.02 (active).

The molecule `CC(C)CC(=O)NCCCCc1ccccc1` displayed a z-score of -0.29.

Molecule `O=C(CCC(=O)N1CCc2ccccc21)N1CCc2ccccc21` registered a z-score of -0.329.

`O=C(Cc1ccccc1)Nc1c[nH]c(=O)[nH]c1=O`: the z-score was found to be -0.449.

Molecule `CNC(=O)CCCCCNS(=O)(=O)c1ccc(C)cc1` returned a z-score of 0.0156.

Molecule `C(=N\N1CCN(Cc2ccccc2)CC1)/c1cccs1` gave a z-score of -0.298.

Molecule `CC(=O)C(Sc1ccc2nnc(-c3ccc(C)cc3)n2n1)C(C)=O` had a z-score of 1.78.

As to `CCC(C)n1c(SCc2ccc([N+](=O)[O-])cc2)nc2ccsc2c1=O` (stereo not given), the z-score turned out to be 0.36.

Molecule `COC(=O)c1ccc2nc(Nc3nc4ccc(F)cc4s3)sc2c1` gave a z-score of 0.254.

`CN(C)c1ccc(C(=O)Nc2nc3c(s2)CCCC3)cc1` gave a z-score of 0.874.

`CC(=O)c1c(C)[nH]c(C(=O)Nc2ccc(Cl)c(S(=O)(=O)N3CCOCC3)c2)c1C` registered a z-score of 1.6.

As for `Cc1cccc(S(=O)(=O)Nc2cccc3c2C(=O)c2ccccc2-3)c1`, the z-score is 8.14 (active).

`CCc1ccc(N2C(=O)C(Cl)=C(N3CCOCC3)C2=O)cc1` returned a z-score of -0.428.

The molecule `O=C(OC1CCCCC1=O)c1cccc(S(=O)(=O)NCc2ccccc2)c1` (stereo not given) had a z-score of -0.182.

The molecule `O=C(/C=C/N1CCOCC1)c1ccc(-c2ccccc2)cc1` registered a z-score of -0.364.

As to `O=C(c1ccc(N2CCN(CCO)CC2)nc1)N1CCOCC1`, the z-score was 0.0375.

Consider `CC(C)C(=O)Nc1ccc(C(=O)N2CCN(C(=O)c3ccco3)CC2)cc1`, for which the z-score was 0.196.

The molecule `COc1cccc(-c2noc(C3CCCN(S(=O)(=O)c4cccc(Cl)c4C)C3)n2)c1` (stereo not given) displayed a z-score of 0.354.

In turn, `O=c1c2ccccc2nc(-c2ccc(Cl)cc2)n1C1CCS(=O)(=O)C1` (stereo not given) yielded a z-score of -0.341.

In the case of `CCCCN=Cc1sc2ccc(OCC)cc2c1O`, the z-score worked out at -0.188.

With `O=C(c1ccc(CS(=O)(=O)c2ccc(Br)cc2)o1)N1CCN(c2ncccn2)CC1`, the z-score was 3.31 (active).

As for `CSc1ccccc1C(=O)Nc1cccc(C(C)O)c1` (stereo not given), the z-score was determined as 0.209.

Take `CCN(CC)CCNC(=O)c1ccc(N2CCCCC2)c(NS(=O)(=O)c2ccc(C)cc2)c1`: the z-score worked out at 2.96.

In turn, `C/C(CC(=O)Nc1cccc2c1CCCC2)=N\NC(=O)c1ccccc1N` displayed a z-score of 2.22.

In turn, `COc1ccc(N(C)S(=O)(=O)c2cccc(C(=O)OCC(=O)Nc3sc4c(c3C#N)CCCCC4)c2)cc1` returned a z-score of 0.379.

`CCn1c(-c2ccccc2)c[nH]c1=S` displayed a z-score of 0.254.

`Cc1cc2nc(-c3ccco3)cc(C(F)(F)F)n2n1`: the z-score was 0.0437.

As for `CCCn1nc(-c2ccccc2)c2nc3ccccc3nc21`, the z-score came to 0.0864.

The molecule `CC1CN(S(=O)(=O)c2cccc(C(=O)Nc3ccc4c(c3)CCC4)c2)CC(C)O1` (stereo not given) displayed a z-score of -0.053.

As to `CCCNC(=O)Cc1ccsc1`, the z-score was 0.11.

With `S=C1Nc2cc(Cl)ccc2Sc2ccccc21`, the z-score was 11.3 (active).

Consider `O=S1(=O)CC(NCc2ccccc2)C(Nc2ccccc2)C1` (stereo not given), for which the z-score worked out at 2.43.

Consider `Cc1ccc(-n2c(C3CC3c3ccc(Cl)cc3)n[nH]c2=S)cc1` (stereo not given), for which the z-score was 0.832.

`CC(=O)Nc1ccc(NC(=O)CSc2ccc(C)cc2)cc1` returned a z-score of 0.00682.

As for `Cc1ccc(C)c(N2CCN(S(=O)(=O)c3c(C)noc3/C=C/N(C)C)CC2)c1`, the z-score amounted to -0.559.

The molecule `CN(C)[C@@H]1CCC[C@H]1OC(=O)C(c1ccccc1)c1ccccc1` registered a z-score of -1.41.

Consider `CC1CCN(S(=O)(=O)c2ccc(NC(=O)CN3CCCC(C)C3)cc2)CC1` (stereo not given), for which the z-score was 0.282.

`O=C(COC(=O)c1cccs1)c1ccc2c(c1)OCCO2` came in with a z-score of -0.579.

In turn, `CCCNCC1C(Oc2ccc(Cl)cc2)C(=O)N1c1ccccc1C` (stereo not given) returned a z-score of 1.55.

As for `CCOC(=O)c1[nH]c(C)c(/C(O)=C2\C(=O)C(=O)N(CCCN(C)C)C2c2cccnc2)c1C` (stereo not given), the z-score is -0.333.

The molecule `CC(=O)/C(=N\Nc1ccccc1Cl)Sc1cccc2cccnc12` came in with a z-score of 0.299.

In turn, `Cn1c(SCc2cc(=O)[nH]c3ccccc23)nnc1-c1ccco1` gave a z-score of -0.244.

As for `CC(C)(C)C(=O)Nc1cccc(C(=O)c2cccc(NC(=O)C(C)(C)C)c2)c1`, the z-score was -0.249.

In turn, `O=C(c1cccc(F)c1)N1CCc2ccccc21` had a z-score of -0.134.

As for `O=C(/C=C/c1ccccc1)NC(NC(=S)Nc1cc(Cl)ccc1Cl)C(Cl)(Cl)Cl` (stereo not given), the z-score is 5.83 (active).

Regarding `COc1cc(C)c(S(=O)(=O)Nc2ccc(CC(=O)O)cc2)cc1C`, the z-score is 2.01.

Consider `O=C(c1cc2cc(Br)ccc2oc1=O)N1CCCC1`, for which the z-score is 0.0138.

`Cc1nc2cc(C(=O)OCC(=O)Nc3cccc(Cl)c3)ccc2n1-c1ccccc1`: the z-score stood at 2.18.

Regarding `COc1ccc(CNC(=O)c2cnc3n(c2=O)CCS3)cc1`, the z-score was -0.183.

For the molecule `O=C(c1cc2nc(-c3ccco3)cc(C(F)(F)F)n2n1)N1CCN(Cc2ccccc2)CC1`, the z-score is -0.1.

In turn, `COc1ccc(Cn2nnnc2C(c2ccc(C)cc2)N2CCN(C3CCCC3)CC2)cc1` (stereo not given) registered a z-score of 0.353.

Molecule `COc1ccccc1OCc1ccc(C(=O)NN)cc1` showed a z-score of -0.037.

As to `CCCn1nc2cc(C(=O)NCCc3ccc(C)cc3)ccc2c1OCC`, the z-score is 2.73.

On to `C/C(=N\NC(=O)c1cc2c(s1)CCC(C)C2)c1ccncc1` (stereo not given), for which the z-score came out at -0.506.

The molecule `COC(=O)c1ccc(CSc2n[nH]c(C)n2)o1` came in with a z-score of -0.0591.

For `CCc1cc(-c2n[nH]c(=S)n2-c2ccccc2C)cs1`, the z-score is -0.325.

As to `CCN(CC)S(=O)(=O)c1ccc(C(=O)OCCNC(=O)c2cccnc2)cc1`, the z-score came to -0.485.

Turning to `CCOc1ccccc1NC(=O)c1cc(S(=O)(=O)N2CCC3(CC2)OCCO3)ccc1F`, the z-score is -0.432.

As to `CCOc1ccc(OCC)c(NC(=O)C2CCN(S(=O)(=O)c3cccc4nonc34)CC2)c1`, the z-score was 0.0264.

`Cc1ccc(OCC(=O)N/N=C\c2ccc(-c3cccc(C(=O)O)c3)o2)c(C)c1`: the z-score is 3.24 (active).

Take `O=C(NC(=S)N1CCN(c2ccc([N+](=O)[O-])cc2)CC1)c1ccc(F)cc1`: the z-score was 9.01 (active).

For `COc1ccccc1CNC(=S)NCCc1ccccc1`, the z-score amounted to -0.133.

`O=C(COc1ccccc1)Nc1cccc2c1CCCC2` gave a z-score of -0.151.

In turn, `CCc1ccc2oc(-c3cc(N=Cc4cccc(OC)c4O)ccc3O)nc2c1` returned a z-score of -0.649.

For `Cc1cc(NCCN2CCOCC2)n2nc(C)c(-c3ccc(Cl)cc3)c2n1`, the z-score was -0.362.

For `Cc1cc(NC(=O)Nc2ccccc2)n(-c2ccccc2)n1`, the z-score was 10.5 (active).

`Cc1ccc(NC(=O)c2cc(N3C(=O)C=CC3=O)ccc2Cl)cc1C`: the z-score was -0.0892.

Take `COc1cc(NC(=O)c2cc(OC)c(OC)c(OC)c2)c(OC)cc1NC(=O)CN1CCCCC1`: the z-score is -2.33.

Take `O=C(NC1CCCCC1)C(c1ccc2ncccc2c1)N(Cc1ccc2c(c1)OCO2)C(=O)c1cccs1` (stereo not given): the z-score was 0.00177.

`COc1ccc(CNC(=O)C2CCN(S(=O)(=O)c3c(C)n[nH]c3C)CC2)cc1` had a z-score of -0.115.

The molecule `COc1cc(/C=C/C(=O)OCC(=O)Nc2ccc(C)c(S(=O)(=O)N3CCCCC3)c2)ccc1O` yielded a z-score of -0.427.

`O=C(NC1CCCCC1)c1sc(N2CCOCC2)nc1-c1ccccc1` registered a z-score of 0.0133.

Consider `CC(=O)c1sc(NC(=O)c2cc(-c3ccccc3)nn2-c2ccccc2)nc1C`, for which the z-score was 3 (active).

`c1csc(-c2nnc(NC3CCCCC3)c3ccccc23)c1` gave a z-score of -1.27.

`CN(CCC#N)C(=O)CSc1ncnc2sc(-c3ccccc3)cc12`: the z-score was 8.2 (active).

Turning to `COc1ccccc1C(=O)Nc1ccc(Oc2ncnc3sc(-c4ccccc4)cc23)cc1`, the z-score is -0.975.

The molecule `O=C1/C(=C\Nc2ccc(Cl)cc2)CCN1c1ncccn1` yielded a z-score of 0.111.

Consider `CCOC(=O)N1CCC(n2c(=S)[nH]c3ccccc3c2=O)CC1`, for which the z-score was 0.582.

In turn, `O=c1[nH]cnc2scc(-c3ccccc3)c12` registered a z-score of 0.259.

`O=C(Nc1ccc(N2CCN(C(=O)c3ccco3)CC2)c(Cl)c1)c1c(F)c(F)c(F)c(F)c1F`: the z-score is -0.334.

The molecule `O=C(NC(=S)Nc1ccccc1N1CCOCC1)c1sc2ccccc2c1Cl` yielded a z-score of 1.18.

`O=C1CCC(=O)N1OCCCOc1ccc(Br)cc1Cl`: the z-score was 0.401.

For the molecule `CCOc1ccc(Cn2ccnc2CCl)cc1[N+](=O)[O-]`, the z-score is -0.00871.

`O=C(c1ccc(O)cc1)c1ccc(Cl)cc1`: the z-score was -0.563.

As to `COC(=O)c1c(NS(C)(=O)=O)sc2c1CCCC2`, the z-score is 0.0189.

Molecule `O=C(Nc1cnc2ccccn2c1=O)c1ccc(F)cc1` displayed a z-score of -0.0283.

The molecule `O=C(NC(NC(=O)c1ccccc1)C(=O)c1ccccc1)c1ccccc1` yielded a z-score of -0.143.

Molecule `Cc1cccc(OCCn2c(=S)[nH]c3ccccc32)c1` had a z-score of 2.83.

In turn, `CCOCCCNC(=O)c1ccc(CS(=O)(=O)Cc2cccc(C)c2)o1` registered a z-score of 0.789.

`CCOC(=O)N1CCN(C(=O)C2CC(c3cc(OC)ccc3OC)=NO2)CC1` (stereo not given) came in with a z-score of -0.594.

`COc1ccccc1-c1c(C#N)c(SCC(=O)N2CCCC2)nc(C)c1C(N)=O` returned a z-score of 0.169.

As to `COc1ccc(C2C3=C(CC(C)(C)CC3=O)Oc3ncn(Cc4ccccc4)c(=N)c32)cc1` (stereo not given), the z-score was 2.84.

In the case of `CCCCN(CCCC)C(=S)NC(=O)C(C)(C)C`, the z-score is 5.35 (active).
